Measurements: PubChem BioAssay (Tox21)
Records with an inconclusive call do not appear. Active and inactive are the calls of the source. Unless noted, calls follow the shape of the full dose curve.

Key:
[1] = target: Thyrotropin receptor (Homo sapiens) (UniProt P16473); test: qHTS assay to identify small molecule agonists of the thyroid stimulating hormone receptor (TSHR) signaling pathway (AID 1224843); also: nearly all actives have a fitted effect of over 45% in size
Outline: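 Agonist activity read as cAMP rise via d2/cryptate HTRF competition, 1 h room-temperature detection, in HEK293 cells expressing TSHR. Fifteen-point titrations, each run in triplicate, with a 30 min room-temperature incubation beforehand.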

[2] = qHTS assay to identify small molecule agonists of the hypoxia (HIF-1) signaling pathway - cell viability counter screen (AID 1224844); also: nearly all actives have a fitted effect of over 50% in size
Outline: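 HRE-bla ME-180; 0.5% dFBS; cpd 17 h, 37C, 5% CO2; CellTiter-Glo lum., 30 min RT, post-FRET read, same wells.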

[3] = qHTS assay to identify small molecule agonists of H2AX (AID 1224845; active = well fitted activation curve with a large enough effect in the signal ratio in the repeat runs, not every such curve was filed as active; the % refers to the signal ratio)
Outline: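 Phospho-H2AX Ser139 measured by HTRF (ex 320 nm; em 665 and 620 nm) after 24 hr antibody incubation. Compounds, 15 concentrations, 0.76% DMSO, were applied to CHO-K1 cells for 3hr at 37C before lysis.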

[4] = qHTS assay to identify small molecule agonists of the hypoxia (HIF-1) signaling pathway (AID 1224846; active = well fitted activation curve with a large enough effect in the signal ratio in the repeat runs, not every such curve was filed as active; the % refers to the signal ratio)
Outline: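 Reporter induction in HRE-bla ME-180 cells is taken as agonism: cells sit 5 hrs after plating, receive compounds or DMSO only, incubate 17 hrs at 37C under 5% CO2, and are loaded with CCF4-AM for beta-lactamase FRET measurement.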

[5] = qHTS assay to identify small molecule agonists of H2AX - cell viability counter screen (AID 1224847); also: top concentration of the series differs between compounds; nearly all actives have a fitted effect of over 30% in size
Outline: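 Read-out: CellTiter-Glo luminescence, 30 min RT. Cells: wild-type CHO-K1, 1000/well, 10% FBS, plated overnight at 37C. Treatment: 15 concentrations, 3 hr, 37C, 0.76% DMSO.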

[6] = qHTS assay to identify small molecule antagonists of the estrogen related receptor (ERR) signaling pathway from Tox21 library (AID 1224848; active = well fitted curve in the direction sought with a large enough effect in the repeat runs; an effect the other way counts as inactive or inconclusive; also: nearly all actives have a fitted effect of over 50% in size)
Outline: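 Luciferase luminescence (ONE-Glo, 30 min room temperature) was the read-out. Cells of the NTP-supplied ERR line, 2,000 per well, were given 6 h at 37 C before compound addition in DMSO and 18 h exposure at 37 C.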

[7] = qHTS assay to identify small molecule agonists of the estrogen related receptor (ERR) signaling pathway from Tox21 library (AID 1224849); details: ERR reporter cell line, ONE-Glo luciferase, 18 h; at 92.4 µM (top of the series) unless noted; also: nearly all actives have a fitted effect of over 15% in size
Outline: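 Tox21 compounds tested for ERR agonism in an NTP reporter cell line: 18 h treatment at 37 C, then ONE-Glo luminescence.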

[8] = qHTS RealTime-Glo MT Cell Viability Assay in HepG2 cells - 24 hour (AID 1224867; active = well fitted curve in the direction sought with a large enough effect in the repeat runs; an effect the other way counts as inactive or inconclusive; also: nearly all actives have a fitted effect of over 50% in size)
Outline: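 qHTS, HepG2, 600 cells/well, RealTime-Glo (NanoLuc + prosubstrate) added with cells; 5 h preincubation; DMSO compound addition; 37 C; luminescence at 0/8/16/24/32/40 h.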

[9] = qHTS RealTime-Glo MT Cell Viability Assay in HEK293 cells - 32 hour (AID 1224868; active = well fitted curve in the direction sought with a large enough effect in the repeat runs; an effect the other way counts as inactive or inconclusive; also: top concentration of the series differs between compounds; nearly all actives have a fitted effect of over 50% in size)
Outline: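 Assay medium contained NanoLuc luciferase plus cell-permeant prosubstrate, added with HEK293 cells at 600 cells/well. After 5 h at 37 C/5% CO2 compounds were added; plates stayed at 37 C for 40 h with serial luminescence reads.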

[10] = A CellTox Green Cytotoxicity Assay to monitor cytotoxicity in HEK293 cells - 0 hour (AID 1224869; active = well fitted curve in the direction sought with a large enough effect in the repeat runs; an effect the other way counts as inactive or inconclusive; also: nearly all actives have a fitted effect of over 50% in size)
Outline: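 Tox21 screen in HEK293: membrane-impermeant cyanine dye fluoresces on binding dead-cell DNA; compound pinned 5 h post-seeding, plates held at 37 C, signal read repeatedly through 40 h.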
% is scaled to controls: 0 for no effect and ±100 for the full control effect.

Chain of Thyrotropin receptor (Homo sapiens) (P16473 whole entry, looked up): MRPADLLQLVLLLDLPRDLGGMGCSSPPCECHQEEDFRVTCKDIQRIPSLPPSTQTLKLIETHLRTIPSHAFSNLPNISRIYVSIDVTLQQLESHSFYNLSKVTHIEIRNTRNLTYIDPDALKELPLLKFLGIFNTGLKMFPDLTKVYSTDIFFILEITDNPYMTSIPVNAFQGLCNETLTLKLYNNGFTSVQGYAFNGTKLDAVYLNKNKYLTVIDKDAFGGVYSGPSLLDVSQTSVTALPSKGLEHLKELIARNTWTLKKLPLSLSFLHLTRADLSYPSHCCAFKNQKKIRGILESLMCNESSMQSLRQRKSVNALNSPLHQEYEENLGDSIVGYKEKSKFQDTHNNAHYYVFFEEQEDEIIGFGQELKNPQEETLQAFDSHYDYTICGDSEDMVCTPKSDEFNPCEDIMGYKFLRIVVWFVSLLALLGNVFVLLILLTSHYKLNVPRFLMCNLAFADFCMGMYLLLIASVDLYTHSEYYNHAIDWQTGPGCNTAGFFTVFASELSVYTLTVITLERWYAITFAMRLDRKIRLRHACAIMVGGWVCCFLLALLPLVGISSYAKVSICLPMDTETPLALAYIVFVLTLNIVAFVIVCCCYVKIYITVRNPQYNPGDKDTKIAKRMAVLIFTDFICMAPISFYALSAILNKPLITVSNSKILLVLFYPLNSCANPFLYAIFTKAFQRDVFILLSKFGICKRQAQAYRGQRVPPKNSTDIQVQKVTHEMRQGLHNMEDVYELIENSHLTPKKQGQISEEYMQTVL

CC(C)CCCC(C)NCCC(C)C (stereo not drawn)
inactive: outcome [1] | Potency [2] | outcome [3] | outcome [4] | Potency [5] | Potency [6] | activity change, positive = activation [7] 1.21% [at 42.5 µM] | outcome [8] | Potency [9] | Potency [10]

CCO[Si](C)(OCC)OCC
inactive: outcome [1] | Potency [2] | outcome [3] | outcome [4] | Potency [5] | Potency [6] | activity change, positive = activation [7] 4.4% | outcome [8] | Potency [9] | Potency [10]

CC(=O)CCc1ccc(O)cc1
inactive: outcome [1] | Potency [2] | outcome [3] | outcome [4] | Potency [5] | outcome [8] | Potency [9]

CO
inactive: outcome [1] | Potency [2] | outcome [3] | outcome [4] | Potency [5] | Potency [6] | activity change, positive = activation [7] -0.295% | outcome [8] | Potency [9] | Potency [10]

COC(=O)[C@H]1[C@H]2C[C@@H]3c4[nH]c5cc(OC)ccc5c4CCN3C[C@H]2C[C@@H](OC(=O)COc2ccc(OC)cc2)[C@@H]1OC
inactive: outcome [1] | Potency [2] | outcome [3] | outcome [4] | Potency [5] | Potency [6] | activity change, positive = activation [7] -9.01% [at 42.5 µM] | outcome [8] | Potency [9] | Potency [10]

O=C(O)C1CCC1
inactive: outcome [1] | Potency [2] | outcome [3] | outcome [4] | Potency [5] | outcome [8] | Potency [9] | Potency [10]

NCCNC(=O)c1ccc(Cl)cn1
inactive: outcome [1] | Potency [2] | outcome [3] | outcome [4] | Potency [5] | Potency [6] | activity change, positive = activation [7] -0.271% [at 42.5 µM] | outcome [8] | Potency [9] | Potency [10]

C=C(C)C(=O)OCCC(C)OC(=O)C(=C)C (stereo not drawn)
inactive: outcome [1] | Potency [2] | outcome [3] | outcome [4] | Potency [5] | Potency [6] | activity change, positive = activation [7] 3.72% | outcome [8] | Potency [9] | Potency [10]

Cc1c(F)cc2c(=O)c(C(=O)O)cn3c2c1CCC3C (stereo not drawn)
inactive: outcome [1] | Potency [2] | outcome [3] | outcome [4] | Potency [5] | activity change, positive = activation [7] -37.3% [at 42.5 µM] | outcome [8] | Potency [9] | Potency [10]

CCCCCCCCCCC1CO1 (stereo not drawn)
inactive: outcome [1] | Potency [2] | outcome [3] | outcome [4] | Potency [5] | outcome [8] | Potency [9] | Potency [10]

Cc1ccc(N)cc1[N+](=O)[O-]
inactive: outcome [1] | Potency [2] | outcome [3] | outcome [4] | Potency [5] | outcome [8] | Potency [9] | Potency [10]

O=[N+]([O-])c1ccc(CCO)cc1
inactive: outcome [1] | Potency [2] | outcome [3] | outcome [4] | Potency [5] | outcome [8] | Potency [9] | Potency [10]

COC(C(=O)O)c1ccccc1 (stereo not drawn)
inactive: outcome [1] | Potency [2] | outcome [3] | outcome [4] | Potency [5] | outcome [8] | Potency [9] | Potency [10]

CNc1ncnc2nc[nH]c12
inactive: outcome [1] | Potency [2] | outcome [3] | outcome [4] | Potency [5] | Potency [6] | activity change, positive = activation [7] 1.91% | Potency [9]

COc1nc(C)nc(N)n1
inactive: outcome [1] | Potency [2] | outcome [3] | outcome [4] | Potency [5] | outcome [8] | Potency [9]

CC(=O)O[C@H](CC(=O)[O-])C[N+](C)(C)C
inactive: outcome [1] | Potency [2] | outcome [3] | outcome [4] | Potency [5] | Potency [6] | activity change, positive = activation [7] -2.17% | outcome [8] | Potency [9] | Potency [10]

CCCOCC(C)OCC(C)O (stereo not drawn)
inactive: outcome [1] | Potency [2] | outcome [3] | outcome [4] | Potency [5] | Potency [6] | activity change, positive = activation [7] 1.4% | outcome [8] | Potency [9] | Potency [10]

OC[C@H]1O[C@@H]2O[C@H]3[C@H](O)[C@@H](O)[C@@H](O[C@H]4[C@H](O)[C@@H](O)[C@@H](O[C@H]5[C@H](O)[C@@H](O)[C@@H](O[C@H]6[C@H](O)[C@@H](O)[C@@H](O[C@H]7[C@H](O)[C@@H](O)[C@@H](O[C@H]8[C@H](O)[C@@H](O)[C@@H](O[C@H]9[C@H](O)[C@@H](O)[C@@H](O[C@H]1[C@H](O)[C@H]2O)O[C@@H]9CO)O[C@@H]8CO)O[C@@H]7CO)O[C@@H]6CO)O[C@@H]5CO)O[C@@H]4CO)O[C@@H]3CO
inactive: outcome [1] | Potency [2] | outcome [3] | outcome [4] | Potency [5] | Potency [6] | activity change, positive = activation [7] 0.681% [at 42.5 µM] | outcome [8] | Potency [9] | Potency [10]

CCCCCCOC(=O)CC(CC(=O)OCCCCCC)(OC(=O)CCC)C(=O)OCCCCCC
inactive: outcome [1] | Potency [2] | outcome [3] | outcome [4] | Potency [5] | Potency [6] | activity change, positive = activation [7] -12.6% | outcome [8] | Potency [9]

O=Cc1ccccc1[N+](=O)[O-]
inactive: outcome [1] | Potency [2] | outcome [3] | outcome [4] | Potency [5] | Potency [6] | activity change, positive = activation [7] 2.11% | outcome [8] | Potency [9] | Potency [10]

Nc1ccn(C2CO[C@H](CO)O2)c(=O)n1 (stereo partly drawn)
inactive: outcome [1] | Potency [2] | outcome [3] | outcome [4] | Potency [5] | Potency [6] | activity change, positive = activation [7] 0.852% [at 42.5 µM] | outcome [8] | Potency [9]

CCCC=O
inactive: outcome [1] | Potency [2] | outcome [3] | outcome [4] | Potency [5] | Potency [6] | activity change, positive = activation [7] 0.262% | Potency [9] | Potency [10]

CC1CCN(CCCC(=O)c2ccc(F)cc2)CC1
inactive: outcome [1] | Potency [2] | outcome [3] | outcome [4] | Potency [5] | Potency [6] | activity change, positive = activation [7] 6.1% [at 42.5 µM] | outcome [8] | Potency [9] | Potency [10]
